From PubChem BioAssay come the findings set out here.

Experiment [1] concerns PRMT1 (protein arginine N-methyltransferase 1). The experiment is described as follows: PRMT1 binders on small-molecule microarrays, primary screen, biochemical, small-molecule microarray, 635 nm fluorescence (AID 1088).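 Further: binding of Prmt1 protein to compounds spotted on small-molecule microarray slides.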 Particulars: small-molecule microarray binding, higher = more signal.
A short description of experiment [2]: yeast growth modulation, basal conditions, primary screen, YJM789 clinical isolate, OD600, 24 h (AID 1089).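 Further: growth of clinical yeast isolate S. cerevisiae YJM 789 seeded 1000 cells per well; test concentration not given here.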 Particulars: S. cerevisiae YJM789 growth, higher = more signal, called active from +8 up or from −8 down.
A short description of experiment [3]: fission yeast growth modulation, primary screen, strain 972, OD600, 24 h, no modulator (AID 1090).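 Further: basal condition with compound alone and no growth modifier present; test concentration not given here.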 The conditions noted are these: S. pombe 972 growth, higher = more signal, called active from +8 up or from −8 down.
Experiment [4] is described as follows: S. cerevisiae growth modulation with rapamycin, primary screen, strain BY4716, OD600, 96 h (AID 1091). Further: test concentration not given here. Particulars: higher = more signal, called active from +8 up or from −8 down.
Experiment [5] has as its target Torsin-1A-interacting protein 2 (Homo sapiens) (UniProt Q8NFQ8). The experiment is described as follows: LULL1 binders on small-molecule microarray, primary screen, cell lysate, human LULL1 lysate, 635/667 nm fluorescence (AID 1092).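 Further: probe is lysate of COS7 cells overexpressing human LULL1; score merges per-feature 667 nm fluorescence with signal-to-noise.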 The conditions noted are these: hLULL1 lysate binding, 635 nm fluorescence, higher = more signal.
Experiment [6] is described as follows: E. coli growth modulation, two-sided OD650, primary screen, E. coli filamentation project, strain DRC41, 24 h (AID 1093).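 Further: MC1000 strain lacking acrAB efflux and sulA so SOS filamentation is blocked; test concentration not given here.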 The conditions noted are these: OD650, 24 h, higher = more signal, called active from +8 up or from −8 down.
Experiment [7] can be described thus: small-molecule microarray binders of probe aLefty2, primary screen, biochemical, biotinylated probe, 635/667 nm fluorescence (AID 1094).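 Further: score merges spot fluorescence near 667 nm with spot signal-to-noise ratio.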 The conditions noted are these: higher = more signal.
In experiment [8] the test system is Noggin (protein binding on small-molecule microarray). The experiment is described as follows: Noggin binders on small-molecule microarray, primary screen, biochemical, 635/667 nm fluorescence (AID 1095).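 Further: score merges 667 nm feature fluorescence with signal to noise over triplicate slides.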 Particulars: 635 nm fluorescence, higher = more signal.
Experiment [9] deals with Neurogenic locus notch homolog protein 3 (Homo sapiens) (UniProt Q9UM47). Briefly: NOTCH3 binders on small-molecule microarray, primary screen, biochemical, 635/667 nm fluorescence (AID 1096). The conditions noted are these: NOTCH3 binding, 635 nm fluorescence, higher = more signal.
Sequence of Neurogenic locus notch homolog protein 3 (Homo sapiens) (Q9UM47 whole entry, looked up): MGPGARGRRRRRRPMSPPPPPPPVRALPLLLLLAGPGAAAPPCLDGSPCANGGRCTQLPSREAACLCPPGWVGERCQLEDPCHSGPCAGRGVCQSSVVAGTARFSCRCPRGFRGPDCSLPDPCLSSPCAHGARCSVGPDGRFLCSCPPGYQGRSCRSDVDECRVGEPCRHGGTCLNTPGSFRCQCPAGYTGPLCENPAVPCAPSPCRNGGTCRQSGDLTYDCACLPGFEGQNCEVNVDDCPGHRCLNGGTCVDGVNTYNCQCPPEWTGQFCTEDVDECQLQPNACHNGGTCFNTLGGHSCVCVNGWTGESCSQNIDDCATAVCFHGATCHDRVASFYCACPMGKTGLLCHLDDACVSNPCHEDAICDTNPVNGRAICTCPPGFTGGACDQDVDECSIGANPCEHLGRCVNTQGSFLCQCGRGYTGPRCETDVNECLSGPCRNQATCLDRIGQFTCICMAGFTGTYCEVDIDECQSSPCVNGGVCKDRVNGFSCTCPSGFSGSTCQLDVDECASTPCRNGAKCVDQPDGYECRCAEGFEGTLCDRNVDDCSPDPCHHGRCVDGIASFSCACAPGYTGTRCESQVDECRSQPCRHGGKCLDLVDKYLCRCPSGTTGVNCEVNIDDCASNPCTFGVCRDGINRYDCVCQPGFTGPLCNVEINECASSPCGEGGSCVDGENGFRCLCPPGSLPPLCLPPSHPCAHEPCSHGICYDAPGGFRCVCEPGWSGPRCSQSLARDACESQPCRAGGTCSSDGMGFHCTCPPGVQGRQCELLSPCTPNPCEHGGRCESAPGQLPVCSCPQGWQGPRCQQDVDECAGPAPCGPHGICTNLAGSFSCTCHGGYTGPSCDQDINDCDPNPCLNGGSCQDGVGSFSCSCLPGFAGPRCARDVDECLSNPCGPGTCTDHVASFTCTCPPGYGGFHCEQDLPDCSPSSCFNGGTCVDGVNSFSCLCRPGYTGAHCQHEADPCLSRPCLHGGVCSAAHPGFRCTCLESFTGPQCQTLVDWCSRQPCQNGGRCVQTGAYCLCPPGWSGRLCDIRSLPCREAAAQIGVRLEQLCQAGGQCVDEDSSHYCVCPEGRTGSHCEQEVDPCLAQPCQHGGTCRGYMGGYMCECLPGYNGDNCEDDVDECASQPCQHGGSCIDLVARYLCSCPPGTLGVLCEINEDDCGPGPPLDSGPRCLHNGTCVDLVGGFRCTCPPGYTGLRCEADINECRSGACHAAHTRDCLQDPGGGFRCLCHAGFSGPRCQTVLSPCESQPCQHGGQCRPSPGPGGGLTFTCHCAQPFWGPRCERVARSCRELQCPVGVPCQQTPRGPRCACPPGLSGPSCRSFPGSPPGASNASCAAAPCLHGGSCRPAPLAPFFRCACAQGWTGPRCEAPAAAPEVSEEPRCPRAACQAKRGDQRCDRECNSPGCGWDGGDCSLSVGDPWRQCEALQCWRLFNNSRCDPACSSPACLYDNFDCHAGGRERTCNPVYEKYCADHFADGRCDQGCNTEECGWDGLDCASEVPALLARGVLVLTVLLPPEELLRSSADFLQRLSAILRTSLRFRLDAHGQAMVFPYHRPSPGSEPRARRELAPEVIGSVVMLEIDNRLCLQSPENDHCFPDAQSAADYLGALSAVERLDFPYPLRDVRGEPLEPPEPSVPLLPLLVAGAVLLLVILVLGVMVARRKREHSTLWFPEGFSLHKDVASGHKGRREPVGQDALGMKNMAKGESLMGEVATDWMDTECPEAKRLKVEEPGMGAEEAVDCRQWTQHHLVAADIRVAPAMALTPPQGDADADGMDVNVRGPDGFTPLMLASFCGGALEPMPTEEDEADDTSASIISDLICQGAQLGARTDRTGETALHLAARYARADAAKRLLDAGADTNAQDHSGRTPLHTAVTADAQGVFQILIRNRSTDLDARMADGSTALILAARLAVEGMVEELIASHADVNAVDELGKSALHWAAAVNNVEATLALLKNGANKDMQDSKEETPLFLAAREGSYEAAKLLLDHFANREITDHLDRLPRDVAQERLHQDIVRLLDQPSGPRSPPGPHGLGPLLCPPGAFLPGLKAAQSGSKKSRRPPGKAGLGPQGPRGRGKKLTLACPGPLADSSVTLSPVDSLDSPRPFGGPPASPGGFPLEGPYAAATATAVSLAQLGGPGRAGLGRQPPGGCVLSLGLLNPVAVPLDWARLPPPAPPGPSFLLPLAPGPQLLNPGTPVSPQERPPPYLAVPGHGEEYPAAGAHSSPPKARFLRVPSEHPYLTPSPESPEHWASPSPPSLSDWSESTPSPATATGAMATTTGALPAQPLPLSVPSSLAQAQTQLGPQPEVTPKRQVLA
The nature of experiment [10]: small-molecule microarray binders of probe aEGFR, primary screen, biochemical, biotinylated probe, 635/667 nm fluorescence (AID 1097).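 Further: probe is a biotinylated anti-EGFR antibody binding compounds printed on slides; score combines fluorescence near 667 nm and signal to noise of each spot.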 Particulars: higher = more signal.

Structures are written as SMILES. Calls of active or inactive are those of the source.

Sequence of Torsin-1A-interacting protein 2 (Homo sapiens) (Q8NFQ8 whole entry, looked up): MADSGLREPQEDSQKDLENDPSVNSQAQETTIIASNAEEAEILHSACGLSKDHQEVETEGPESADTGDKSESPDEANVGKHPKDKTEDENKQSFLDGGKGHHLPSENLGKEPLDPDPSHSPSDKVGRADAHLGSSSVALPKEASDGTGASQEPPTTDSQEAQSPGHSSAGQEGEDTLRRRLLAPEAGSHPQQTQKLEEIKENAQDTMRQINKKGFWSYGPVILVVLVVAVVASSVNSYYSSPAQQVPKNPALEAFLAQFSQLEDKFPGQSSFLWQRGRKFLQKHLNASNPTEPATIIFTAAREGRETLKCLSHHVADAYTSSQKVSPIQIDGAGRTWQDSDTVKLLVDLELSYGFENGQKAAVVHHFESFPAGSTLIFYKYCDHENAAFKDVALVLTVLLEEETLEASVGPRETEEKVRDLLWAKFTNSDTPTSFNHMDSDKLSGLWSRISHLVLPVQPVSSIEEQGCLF

For the molecule `COCCOC(=O)N1C(=O)[C@@]2(c3cc(C#CCC(C(=O)OC)C(=O)OC)ccc31)[C@H](c1ccc(O)cc1)N1[C@H](c3ccccc3)[C@H](c3ccccc3)OC(=O)[C@H]1[C@@H]2C(=O)N1CCc2cc(OC)c(OC)cc2C1`, the composite z-score in [1] is 1.54; in experiment [5], 2.56; in [7] it was -0.103; in experiment [8], 1.12; in experiment [9] it was 0.8; in [10] it was 0.0353. Besides, the z-score in experiment [2] was 0.344 (inactive); in experiment [3], -1.01 (inactive); in experiment [4] it was 0.157 (inactive); in [6], 0.794 (inactive).

As for `C=CC[C@]1(C(=O)NCC(O)CO)N=C(c2ccc(OCCCO)cc2)O[C@H]1c1ccccc1CN=[N+]=[N-]` (stereo not given in full), the composite z-score in experiment [1] is 1.01; in experiment [5], 3.51; in experiment [7], 0.239; in [8], -0.62; in [9], -0.922; in experiment [10], -0.0828. Moreover, the z-score in [2] was -0.0604 (inactive); in experiment [3] it was -0.234 (inactive); in experiment [4], -0.83 (inactive); in experiment [6] it was 0.384 (inactive).

For `COc1ccc(C#Cc2ccc3c(c2)[C@]2(C(=O)N3)[C@H](c3ccccc3OCCO)N3[C@H](c4ccccc4)[C@H](c4ccccc4)OC(=O)[C@H]3[C@@H]2C(=O)NC[C@H](O)c2ccccc2)cc1`, the composite z-score in experiment [1] was 1.54; in experiment [5] it was 3; in [7], -0.0168; in experiment [8], 1.58; in experiment [9] it was 1.08; in [10], 0.095. The z-score was 2.42 (inactive) in [2], 2.18 (inactive) in experiment [3], 2.92 (inactive) in [4] and 2.11 (inactive) in experiment [6].

`O=C(O)C1=CC[C@H]2C(=O)N(c3ccccc3)C(=O)[C@@H]12`: the composite z-score in [1] is 0.964; in experiment [5], 2.5; in experiment [7], 0.0694; in [8] it was -0.312; in experiment [9], 1.06; in experiment [10] it was 0.186. In addition, the z-score in [2] is 0.735 (inactive); in [3] it was 1.38 (inactive); in experiment [4] it was 1.52 (inactive); in [6], -0.148 (inactive).

Turning to `O=C1NC(=O)C2C1C=CC(C(O)C1CCCCC1)N2Nc1ccccn1` (stereo not given), the composite z-score in experiment [1] was 0.327; in experiment [5] it was 2.43; in [7], 0.0078; in [8], -0.401; in experiment [9], 0.492; in [10], -0.104. The z-score in experiment [2] is 0.459 (inactive); in [3], 0.633 (inactive); in experiment [4], 0.117 (inactive); in [6], -1.5 (inactive).

In the case of `COc1ccc(C(=O)Nc2ccc(CN3C(=O)[C@]4(O[C@H](CC(=O)N(CCO)Cc5ccccc5)[C@@H]([Si](C)(C)c5ccc(OC)cc5)[C@@H]4C)c4ccccc43)cc2)cc1`, the composite z-score in experiment [1] was 1.54; in experiment [5], 2.03; in [7], -0.235; in experiment [8], 1.08; in [9] it was 0.565; in [10], -0.096. Moreover, the z-score is 0.517 (inactive) in [2], 1.03 (inactive) in experiment [3], 3.41 (inactive) in experiment [4] and 1.6 (inactive) in [6].

`CC(C)(C)OC(=O)CC[C@@]1(C(=O)N2CCOCC2)N=C(c2ccc(OCCCO)cc2)O[C@@H]1c1ccccc1CN=[N+]=[N-]`: the composite z-score in experiment [1] came out at 1.38; in experiment [5], 3.83; in experiment [7], 0.313; in experiment [8], 1.06; in experiment [9] it was 0.985; in experiment [10], 0.103. For the same molecule, the z-score is -0.335 (inactive) in experiment [2], -0.183 (inactive) in experiment [3], -0.654 (inactive) in experiment [4] and 0.675 (inactive) in experiment [6].

With `NCCCCCCNC(=O)[C@@H]1C[C@@H]2C(=O)NCC(=O)N2[C@@H]1c1cccc(OCCO)c1`, the composite z-score was 1.37 in experiment [1]; 2.11 in [5]; 0.0997 in experiment [7]; 1.12 in experiment [8]; 0.783 in experiment [9]; 0.0988 in experiment [10]. Moreover, the z-score was -0.205 (inactive) in [2], -0.542 (inactive) in experiment [3], -0.138 (inactive) in experiment [4] and 1.04 (inactive) in experiment [6].
